In PubChem BioAssay AID1159580 (chemical genetic matrix, 2015):
Values joined by “and” are separate entries in the source; they are usually repeats but may differ in a detail not shown here. Equal entries are not always repeated. Hit rate of the full screen: of about 5,500 compounds, about 2,000 (36%) were called active. Another 18% or so got no clear call; they are omitted. Rule as the data show it: active = normalized growth mostly below about 0.91 (no sharp cut-off); inconclusive = no clear call, values can overlap the other calls; inactive = mostly above about 0.92. This is one part of the list.

Experiment: chemical genetic growth profiling, strain panel (AID 1159580);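 also: tested at 20 µM; growth read once vehicle control cultures reached saturation at 30 °C; 1 = growth at the plate median or of vehicle wells; lower values mean less growth of the strain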
Details: S. cerevisiae deletion strains, growth OD
[1] = locus YHR030C, strain SLT2, hits give low values
[2] = locus YHR079C, strain IRE1, hits give low values
[3] = locus YJL095W, strain BCK1, hits give low values
[4] = locus YJR066W, strain TOR1, hits give low values
[5] = locus YLR113W, strain HOG1, hits give low values
[6] = locus YNL183C, strain NPR1, hits give low values
[7] = locus YOR231W, strain MKK1, hits give low values
[8] = locus YPL256C, strain CLN2, hits give low values

Measured: normalized growth

C[C@H]1CC2C([C@@H](O)C[C@@]3(C)C2CC[C@]3(O)C(=O)COC(=O)CCC(=O)O)[C@@]2(C)C=CC(=O)C=C12 (some centres undefined)
inactive: [1] 0.999 | [2] 1.02 | [3] 1.02 | [4] 1 | [5] 1.04 | [6] 0.995 | [7] 1.06 | [8] 1.03

CC1=C2[C@H]3OC(=O)[C@@H](C)[C@@H]3CC[C@@]2(C)C=CC1=O
inactive: locus YAL013W, strain DEP1, hits give low values 1.01 | locus YAL021C, strain ccr4, hits give low values 0.97 | locus YAL026C, strain drs2, hits give low values 0.968 | locus YAL030W, strain snc1, hits give low values 0.982 | locus YBL061C, strain skt5, hits give low values 0.968 | locus YBR009C, strain hhf1, hits give low values 0.975 | locus YBR021W, strain FUR4, hits give low values 0.972 | locus YBR023C, strain chs3, hits give low values 0.953 | locus YBR171W, strain sec66, hits give low values 0.962 | locus YBR229C, strain ROT2, hits give low values 1.01 | locus YBR231C, strain swc5, hits give low values 0.992 | locus YBR279W, strain paf1, hits give low values 0.994 | locus YCL011C, strain gbp2, hits give low values 0.979 | locus YCL016C, strain dcc1, hits give low values 0.995 | locus YCL029C, strain bik1, hits give low values 1.04 | locus YCL061C, strain MRC1, hits give low values 0.976 | locus YCL069W, strain vba3, hits give low values 0.967 | locus YCR088W, strain abp1, hits give low values 0.976 | locus YDL005C, strain med2, hits give low values 0.964 | locus YDL035C, strain GPR1, hits give low values 1.02 | locus YDL040C, strain nat1, hits give low values 0.979 | locus YDL074C, strain BRE1, hits give low values 1.02 | locus YDL101C, strain DUN1, hits give low values 1.02 | locus YDL185W, strain tfp1, hits give low values 1.02 | locus YDL192W, strain arf1, hits give low values 1.03 | locus YDR001C, strain nth1, hits give low values 0.98 | locus YDR069C, strain doa4, hits give low values 0.946 | locus YDR101C, strain arx1, hits give low values 1.01 | locus YDR137W, strain rgp1, hits give low values 0.972 | locus YDR159W, strain sac3, hits give low values 0.941 | locus YDR162C, strain NBP2, hits give low values 1.02 | locus YDR195W, strain ref2 0.953 | locus YDR297W, strain sur2, hits give low values 0.968 | locus YDR318W, strain mcm21, hits give low values 1.04 | locus YDR334W, strain swr1, hits give low values 0.96 | locus YDR335W, strain msn5, hits give low values 0.987 | locus YDR388W, hits give low values 1.01 | locus YDR392W, strain spt3, hits give low values 0.99 | locus YDR502C, strain sam2, hits give low values 1.02 | locus YEL003W, strain gim4, hits give low values 0.98 | locus YEL037C, strain rad23, hits give low values 0.978 | locus YEL061C, strain CIN8 (second series), hits give low values 0.972 | locus YEL061C, strain CIN8, hits give low values 1.01 | locus YER015W, strain faa2, hits give low values 0.974 | locus YER016W, strain bim1, hits give low values 0.978 | locus YER110C, hits give low values 1.02 | locus YER111C, strain swi4, hits give low values 0.963 | locus YER155C, strain BEM2 (second series), hits give low values 0.946 | locus YER155C, strain BEM2, hits give low values 1 | locus YER167W, strain BCK2, hits give low values 1.01 | locus YFR010W, strain ubp6, hits give low values 0.953 | locus YGL078C, strain dbp3, hits give low values 1.02 | locus YGL086W, strain mad1, hits give low values 1.01 | locus YGL167C, strain pmr1, hits give low values 0.963 | locus YGL173C, strain kem1, hits give low values 0.974 | locus YGL227W, strain vid30, hits give low values 0.984 | locus YGL240W, strain doc1, hits give low values 0.963 | locus YGL248W, strain PDE1, hits give low values 1.03 | locus YGL253W, strain hxk2, hits give low values 0.98 | locus YGR078C, strain PAC10, hits give low values 1.02 | locus YGR135W, strain pre9, hits give low values 1.03 | locus YGR229C, strain SMI1, hits give low values 1.05 | locus YGR252W, strain gcn5, hits give low values 0.991 | locus YHR013C, strain ard1, hits give low values 0.956 | locus YHR027C, strain rpn1, hits give low values 0.986 | [1] 0.981 | locus YHR079C, strain IRE1 (second series), hits give low values 1.02 | [2] 1 | locus YHR094C, strain hxt1, hits give low values 1.03 | locus YHR129C, strain ARP1, hits give low values 1.01 | locus YHR142W, strain chs7, hits give low values 0.98 | locus YHR200W, strain rpn10, hits give low values 1.01 | locus YIL066C, strain RNR3, hits give low values 1.02 | locus YIL073C, strain SPO22, hits give low values 1.06 | locus YIL125W, strain kgd1, hits give low values 1.02 | locus YIR030C, strain dcg1, hits give low values 1.02 | locus YJL092W, strain hpr5, hits give low values 0.975 | locus YJL095W, strain BCK1 (second series), hits give low values 0.964 | [3] 1.03 and 0.993 | locus YJL115W, strain asf1, hits give low values 0.973 | locus YJL129C, strain trk1, hits give low values 0.962 | locus YJL134W, strain LCB3, hits give low values 1.01 | locus YJL154C, strain vps35, hits give low values 0.98 | locus YJL164C, strain tpk1, hits give low values 0.984 | locus YJL166W, strain qcr8, hits give low values 0.969 | locus YJL168C, strain set2, hits give low values 1.02 | locus YJL187C, strain SWE1 (second series), hits give low values 1.02 | locus YJL187C, strain SWE1, hits give low values 0.966 | locus YJR043C, strain POL32, hits give low values 1.01 | [4] 0.956 | locus YJR075W, strain HOC1, hits give low values 1.02 | locus YKL009W, strain mrt4, hits give low values 1.03 | locus YKL068W, hits give low values 0.995 | locus YKL085W, strain MDH1 (second series), hits give low values 1.02 | locus YKL085W, strain MDH1, hits give low values 1.02 | locus YKL160W, strain elf1, hits give low values 0.994 | locus YKL190W, strain CNB1, hits give low values 1.01 | locus YKR001C, strain vps1, hits give low values 1.03 | locus YKR026C, strain gcn3, hits give low values 0.965 | locus YKR091W, strain srl3, hits give low values 0.983 | locus YLL001W, strain dnm1, hits give low values 0.996 | locus YLL026W, hits give low values 0.995 | locus YLL041C, strain sdh2, hits give low values 0.998 | locus YLR027C, strain aat2, hits give low values 0.979 | locus YLR039C, strain RIC1, hits give low values 1.04 | locus YLR058C, strain SHM2, hits give low values 1.02 | locus YLR102C, strain apc9, hits give low values 1.03 | [5] 0.963 | locus YLR221C, strain rsa3, hits give low values 0.959 | locus YLR258W, strain gsy2, hits give low values 0.985 | locus YLR262C, strain YPT6 (second series), hits give low values 0.997 | locus YLR262C, strain YPT6, hits give low values 1.06 | locus YLR268W, strain sec22, hits give low values 1.02 | locus YLR320W, strain mms22, hits give low values 0.978 | locus YLR342W, strain FKS1 (second series), hits give low values 1.01 | locus YLR342W, strain FKS1, hits give low values 0.974 | locus YLR357W, strain rsc2, hits give low values 0.948 | locus YLR370C, strain arc18, hits give low values 0.977 | locus YLR371W, strain rom2, hits give low values 1.01 | locus YLR384C, strain iki3, hits give low values 0.96 | locus YLR418C, strain cdc73, hits give low values 1.03 | locus YML016C, strain PPZ1, hits give low values 1.02 | locus YML032C, strain rad52, hits give low values 1.02 | locus YML120C, strain ndi1, hits give low values 1.01 | locus YML124C, strain tub3, hits give low values 1.02 | locus YMR058W, strain fet3, hits give low values 0.977 | locus YMR078C, strain ctf18, hits give low values 1.04 | locus YMR125W, strain sto1, hits give low values 0.968 | locus YMR129W, hits give low values 0.997 | locus YMR205C, strain PFK2, hits give low values 0.982 | locus YMR223W, strain ubp8, hits give low values 1.01 | locus YMR231W, strain pep5, hits give low values 0.973 | locus YMR263W, strain SAP30, hits give low values 1.02 | locus YMR307W, strain GAS1, hits give low values 1.05 | locus YNL067W, strain RPL9B, hits give low values 1.02 | locus YNL071W, strain lat1, hits give low values 0.994 | locus YNL153C, strain GIM3, hits give low values 1.03 | [6] 0.951 | locus YNL209W, strain ssb2, hits give low values 0.981 | locus YNL233W, strain BNI4, hits give low values 1.02 | locus YNL248C, strain rpa49, hits give low values 0.962 | locus YNL250W, strain rad50, hits give low values 1.04 | locus YNL271C, strain bni1, hits give low values 1.02 | locus YNL298W, strain CLA4, hits give low values 1.03 | locus YNL307C, strain MCK1, hits give low values 1.03 | locus YNL322C, strain KRE1 (second series), hits give low values 0.954 | locus YNR049C, strain mso1, hits give low values 0.983 | locus YNR052C, strain pop2, hits give low values 1.01 | locus YOL012C, strain htz1 0.992 | locus YOL147C, strain pex11, hits give low values 1.02 | locus YOR001W, strain rrp6, hits give low values 0.939 | locus YOR061W, strain CKA2, hits give low values 1.02 | locus YOR069W, strain VPS5, hits give low values 1.01 | locus YOR070C, strain gyp1, hits give low values 0.984 | locus YOR080W, strain dia2, hits give low values 0.97 | locus YOR083W, strain WHI5, hits give low values 1.01 | locus YOR106W, strain vam3, hits give low values 1 | locus YOR136W, strain idh2, hits give low values 1.01 | locus YOR144C, strain elg1, hits give low values 1.02 | locus YOR184W, strain ser1, hits give low values 1.03 | [7] 0.965 | locus YOR265W, strain rbl2, hits give low values 0.99 | locus YOR270C, strain vph1, hits give low values 0.926 | locus YOR290C, strain snf2, hits give low values 0.982 | locus YOR316C, strain cot1, hits give low values 1.02 | locus YPL051W, strain arl3, hits give low values 0.987 | locus YPL078C, strain atp4, hits give low values 0.988 | locus YPL106C, strain sse1, hits give low values 0.96 | locus YPL240C, strain hsp82, hits give low values 0.964 | locus YPL241C, strain CIN2, hits give low values 1.01 | [8] 0.977 | locus YPR119W, strain clb2, hits give low values 1.01 | locus YPR141C, strain kar3, hits give low values 1.02 | locus YPR163C, strain tif3, hits give low values 1.03 | locus YPR167C, strain met16, hits give low values 1.02 | strain wtn01, hits give low values 1
